Conditions in all cases: primary human HUVEC with PBMC; actives raise or lower the signal
The nature of experiment [1]: BSK_LPS_PGE2: BioMAP Diversity Plus: LPS Assay for Prostaglandin E2 (PGE2) Biomarker Activity (AID 2283082). Summed up: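 PGE2 release measured by ELISA in an LPS-activated co-culture of human umbilical vein endothelial cells and peripheral blood mononuclear cells, read at 24 h post-dosing. DMSO served as baseline for bidirectional curve fitting.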
Read-out in experiment [2]: Macrophage colony-stimulating factor (MCSF), CSF1 (gene 1435)
Kind of experiment: BSK_LPS_MCSF: BioMAP Diversity Plus: LPS Assay for Macrophage colony-stimulating factor (MCSF) Biomarker Activity (AID 2283083). Summed up:
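ELISA readout of M-CSF after 24 h compound exposure in a human endothelial/PBMC co-culture. Activity, in either direction, is fitted relative to DMSO vehicle.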

Read-out in experiment [3]: Tissue Factor, F3 (gene 2152)
Kind of experiment: BSK_LPS_TissueFactor: BioMAP Diversity Plus: LPS Assay for Tissue Factor Biomarker Activity (AID 2283084). Summed up: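 ELISA signal for cell-surface Tissue Factor (CD142) was read 24 h after compound dosing of an LPS-stimulated human endothelial–PBMC primary co-culture. Gain or loss of signal was scored relative to DMSO.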

Read-out in experiment [4]: Tumor necrosis factor (Homo sapiens) (UniProt P01375)
The experiment can be described thus: BSK_LPS_TNFa: BioMAP Diversity Plus: LPS Assay for Tumour Necrosis Factor alpha (TNFa) Biomarker Activity (AID 2283085).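 On AC50: TNFa protein level quantified by ELISA in the co-culture.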 Summed up: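 TNFa was quantified by ELISA in LPS-activated co-cultures of human endothelial cells and PBMC, 24 h post-dosing. Both increases and decreases versus DMSO were fitted.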

Read-out in experiment [5]: Vascular cell adhesion molecule 1 (VCAM1), VCAM1 (gene 7412)
The experiment can be described thus: BSK_LPS_VCAM1: BioMAP Diversity Plus: LPS Assay for Vascular cell adhesion molecule 1 (VCAM1) Biomarker Activity (AID 2283086). Summed up: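 VCAM-1 quantified by ELISA in an LPS-activated co-culture of human endothelial cells and peripheral blood mononuclear cells, read 24 h post-treatment. Fitted in both directions versus DMSO; parallel SRB staining flags overt cytotoxicity.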

Read-out in experiment [6]: CD38, CD38 (gene 952)
Kind of experiment: BSK_SAg_CD38: BioMAP Diversity Plus: SAg Assay for CD38 Biomarker Activity (AID 2283087). Summed up:
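CD38 quantified by ELISA (fluorescence) in a superantigen-activated endothelial cell–PBMC co-culture at 24 h post-dose. Activity fitted in both directions relative to DMSO; parallel SRB and Alamar Blue cytotoxicity read-outs.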

Read-out in experiment [7]: CD69, CD69 (gene 969)
Kind of experiment: BSK_SAg_CD69: BioMAP Diversity Plus: SAg Assay for CD69 Biomarker Activity (AID 2283089).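 On AC50: cell surface CD69 protein quantified by ELISA with fluorescence detection.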 Summed up:
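Primary human vascular co-culture (umbilical vein endothelium with peripheral blood mononuclear cells) exposed to test chemical for 24 h. CD69 levels quantified by fluorescence ELISA; DMSO served as negative control for bidirectional fitting.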

Read-out in experiment [8]: Monocyte Chemoattractant Protein-1 (MCP1), CCL2 (gene 6347)
Kind of experiment: BSK_SAg_MCP1: BioMAP Diversity Plus: SAg Assay for Monocyte Chemoattractant Protein-1 (MCP1) Biomarker Activity (AID 2283090). The essentials:
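Values derive from bidirectional fitting of ELISA-measured MCP1 against DMSO controls. Readings were taken 24 h after dosing human vascular endothelial cells co-cultured with peripheral blood mononuclear cells under superantigen stimulation.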

Read-out in experiment [9]: E-selectin (Homo sapiens) (UniProt P16581)
Kind of experiment: BSK_SAg_Eselectin: BioMAP Diversity Plus: SAg Assay for Eselectin Biomarker Activity (AID 2283091). The essentials:
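Co-culture: HUVEC + PBMC. Dose compound; 24 h. ELISA for E-selectin. Bidirectional fit vs DMSO.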

Read-out in experiment [10]: CD40, CD40 (gene 958)
Kind of experiment: BSK_SAg_CD40: BioMAP Diversity Plus: SAg Assay for CD40 Biomarker Activity (AID 2283088). Summed up:
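Compounds were dosed onto a human primary endothelial–PBMC co-culture, and after 24 h CD40 was quantified by ELISA using a fluorescence signal. Activity in either direction was fitted relative to DMSO.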

As a reminder, the AC50 is the concentration at which the activity in the assay is half-maximal.

Calls of active or inactive are those of the source. How the source made its calls: active means hit-call score of the fitted dose curve at least 0.9, where 1 is the maximum; inactive means score below 0.9.

Sequence of E-selectin (Homo sapiens) (P16581 whole entry, looked up): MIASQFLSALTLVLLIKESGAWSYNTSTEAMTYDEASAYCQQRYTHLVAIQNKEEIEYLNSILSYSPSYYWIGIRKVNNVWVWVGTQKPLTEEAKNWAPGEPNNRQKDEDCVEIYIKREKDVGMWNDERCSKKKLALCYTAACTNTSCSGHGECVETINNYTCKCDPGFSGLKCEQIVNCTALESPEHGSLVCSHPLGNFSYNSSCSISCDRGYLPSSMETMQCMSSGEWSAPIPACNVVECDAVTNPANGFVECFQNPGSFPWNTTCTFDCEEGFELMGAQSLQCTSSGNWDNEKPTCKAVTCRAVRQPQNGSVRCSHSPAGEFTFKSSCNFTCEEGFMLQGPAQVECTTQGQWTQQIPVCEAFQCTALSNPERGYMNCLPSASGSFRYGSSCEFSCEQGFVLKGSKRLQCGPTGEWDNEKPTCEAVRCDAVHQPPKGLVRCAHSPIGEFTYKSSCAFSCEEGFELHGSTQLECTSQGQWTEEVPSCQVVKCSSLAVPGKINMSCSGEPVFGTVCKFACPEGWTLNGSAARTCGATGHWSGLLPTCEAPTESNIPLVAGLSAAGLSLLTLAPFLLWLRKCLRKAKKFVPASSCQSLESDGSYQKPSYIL
Sequence of Tumor necrosis factor (Homo sapiens) (P01375 whole entry, looked up): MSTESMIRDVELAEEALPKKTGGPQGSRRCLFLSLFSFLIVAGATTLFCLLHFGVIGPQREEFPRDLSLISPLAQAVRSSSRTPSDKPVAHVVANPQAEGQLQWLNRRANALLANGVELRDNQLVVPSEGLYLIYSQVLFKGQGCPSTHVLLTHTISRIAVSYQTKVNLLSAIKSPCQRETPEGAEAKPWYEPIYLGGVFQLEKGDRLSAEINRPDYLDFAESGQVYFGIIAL

Turning to `O=C1NC(=O)C(c2ccccc2)(c2ccccc2)N1`, the result in [1], in experiment [2], in [3], in experiment [4], in [5] and in experiment [6] was inactive. In addition, the result in experiment [7], in experiment [8] and in [9] was inactive.
For `CC(=O)O[C@]1(C(C)=O)CC[C@H]2[C@@H]3C=C(Cl)C4=CC(=O)[C@@H]5C[C@@H]5[C@]4(C)[C@H]3CC[C@@]21C`, the result in experiment [1], in experiment [2], in experiment [3], in experiment [4], in [6] and in [8] was inactive. The result in experiment [9] was inactive. Moreover, the concentration at half-maximal activity (AC50) was 30.1 µM (active) in experiment [10] and 30.5 µM (active) in [7].
For the compound `CCCC[C@H]1CN(CC2CCOCC2)C(=O)OC12CCN(C1(C)CCN(C(=O)c3c(C)ncnc3C)CC1)CC2`, the outcome in [1], in experiment [2], in [3], in [4], in experiment [6] and in experiment [10] was inactive. In addition, the outcome in experiment [7], in experiment [8] and in experiment [9] was inactive.
For the compound `CC(C)(O)c1ccc(CNC(=O)c2cccnc2Oc2ccc(F)cc2)cc1`, the result in [1], in [2], in experiment [3], in [10] and in experiment [7] was inactive. Moreover, the AC50 in [4] is 0.598 µM (active); in experiment [6] it was 1.19 µM (active); in experiment [8] it was 1.16 µM (active); in experiment [9] it was 0.737 µM (active).
In the case of `C/C=C/c1ccc(OC)cc1`, the result in [1], in [2], in experiment [3], in [4], in experiment [5] and in experiment [6] was inactive. In addition, the outcome in experiment [7], in experiment [8] and in [9] was inactive.
With `CC(COCC(C)OC(=O)c1ccccc1)OC(=O)c1ccccc1` (stereo not drawn), the result in experiment [1], in experiment [2], in experiment [3], in experiment [4], in experiment [5] and in [6] was inactive. Further, the result in experiment [7], in [8] and in experiment [9] was inactive.
Regarding `CC(C)NCC(O)c1ccc(O)c(O)c1` (stereo not drawn), the outcome in experiment [1], in experiment [2], in [3], in experiment [5], in experiment [6] and in experiment [7] was inactive. The outcome in experiment [8] and in [9] was inactive. Besides, in [4], the AC50 is 0.262 µM (active).
Consider `CN(C)CCCN1c2ccccc2Sc2ccc(Cl)cc21`, for which the result in experiment [1] and in [3] was inactive. Also, the AC50 in experiment [2] was 30.1 µM (active); in experiment [4], 27.8 µM (active); in experiment [5] it was 29.9 µM (active); in experiment [6], 28.8 µM (active); in [7] it was 28.6 µM (active); in experiment [9], 27.7 µM (active).
For the compound `CC(N)=O`, the result in [1], in experiment [2], in experiment [3], in [4], in experiment [6] and in [10] was inactive. Also, the outcome in experiment [7], in experiment [8] and in experiment [9] was inactive.
As to `NC=O`, the outcome in experiment [1], in [2], in [3], in experiment [4], in experiment [6] and in [10] was inactive. In addition, the outcome in experiment [7], in experiment [8] and in [9] was inactive.
In the case of `Nc1nc(=S)c2[nH]cnc2[nH]1`, the AC50 in experiment [1] is 20 µM (active). Further, the outcome in [2], in experiment [3], in [4], in experiment [5], in experiment [6] and in [7] was inactive. Besides, the result in [8] and in [9] was inactive.
`CC(C)OC(=O)C(C)(C)Oc1ccc(C(=O)c2ccc(Cl)cc2)cc1`: the result in experiment [1], in [3] and in [4] was inactive. In addition, the AC50 was 27.3 µM (active) in [2]; 32.2 µM (active) in [5]; 16.1 µM (active) in experiment [6]; 20 µM (active) in [8]; 33.5 µM (active) in [9].
As to `CN(C)C(=O)NC1(c2ccccc2)CCN(CCC[C@]2(c3ccc(Cl)c(Cl)c3)CCCN(C(=O)c3ccccc3)C2)CC1`, the result in experiment [1], in [2], in [3], in [4], in experiment [6] and in experiment [7] was inactive. Also, the result in [8] and in experiment [9] was inactive. In addition, the AC50 in experiment [5] is 6.96 µM (active).
Consider `CC(=O)OCC(COC(C)=O)OC(C)=O`, for which the result in experiment [1], in experiment [2], in [3], in [4], in experiment [5] and in experiment [6] was inactive. Also, the result in [7], in experiment [8] and in [9] was inactive.
For the compound `COC(=O)CCCC(=O)OC`, the result in [1], in experiment [2], in experiment [3], in [4], in experiment [5] and in experiment [6] was inactive. Moreover, the outcome in experiment [7], in experiment [8] and in experiment [9] was inactive.
Turning to `CC(=O)[C@@]1(O)CC[C@H]2[C@@H]3CCC4=CC(=O)CC[C@]4(C)[C@H]3CC[C@@]21C`, the result in [1], in experiment [2], in experiment [3], in experiment [4], in [5] and in [6] was inactive. Further, the result in [7], in [8] and in [9] was inactive.
Consider `NC1CCCCC1`, for which the result in experiment [1], in experiment [2], in [3], in experiment [4], in [5] and in experiment [6] was inactive. The result in [7], in experiment [8] and in experiment [9] was inactive.
As for `CN(C)CCCN(C)CCCN(C)C`, the outcome in experiment [1], in experiment [2], in experiment [3], in [4], in [6] and in experiment [10] was inactive. In addition, the outcome in experiment [7], in [8] and in [9] was inactive.
As for `CCCCc1nc2cccnc2n1Cc1ccc(-c2ccccc2-c2nnn[nH]2)cc1`, the outcome in experiment [1], in experiment [2], in experiment [3], in experiment [4], in experiment [6] and in experiment [10] was inactive. Also, the result in [7], in experiment [8] and in [9] was inactive.
`CC1=C(C)S(=O)(=O)CCS1(=O)=O`: the result in experiment [1], in experiment [2], in experiment [3], in [4], in experiment [6] and in experiment [10] was inactive. In addition, the result in [7] and in experiment [8] was inactive. In addition, the AC50 in experiment [9] is 3.97 µM (active).
In the case of `O=[Si]=O`, the result in experiment [1], in experiment [2], in experiment [3], in experiment [4], in experiment [6] and in experiment [7] was inactive. The outcome in [8] and in experiment [9] was inactive.
Regarding `Cc1cc(SC2=C(O)C[C@@](CCc3ccc(N)cc3)(C(C)C)OC2=O)c(C(C)(C)C)cc1CO`, the result in experiment [1], in experiment [2], in [3], in [6], in [10] and in experiment [7] was inactive. For the same compound, the result in [8] and in [9] was inactive. Also, in [4], the AC50 is 20 µM (active).
Take `O=C1CCCCC1`: the result in experiment [1], in experiment [2], in experiment [3], in experiment [4], in [6] and in [7] was inactive. Moreover, the outcome in experiment [8] and in experiment [9] was inactive.

Source of the values: PubChem BioAssay (EPA / NIEHS).
